High-throughput results deposited in PubChem BioAssay by National Center for Advancing Translational Sciences (NCATS).
TDP-43 yeast inh: qHTS of TDP-43 Inhibitors. AID 652104, 2013. Potency, µM (titrated, usually from 46.1 µM), for inactives: at the top dose growth rescue (activation), hits mostly activators. TDP-43 expressing yeast growth rescue, BacTiter-Glo, 24 h. 410,000 compounds, 1.8% hits; note: % of control where 0% means no effect; nearly all actives have a fitted effect of over 50% in size
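In this qHTS, compounds that restore growth of yeast expressing TDP-43 appear as activators. Cells (OD600=0.02, galactose medium, raffinose-pregrown) are incubated with compound 24 hr at 30 deg C and growth is quantified by BacTiter-Glo.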
Abeta yeast res: qHTS for compounds that reverse cellular toxicity of Amyloid beta (A-beta) peptide in yeast: Primary Screen; yeast expressing A-beta42, growth rescue, OD600, 48 h; response scale: 0% DMSO, 100% iron-clioquinol control; Potency, µM (highest dose often 46.1 µM), most hits filed as activators; 410,000 compounds, 0.063% hits; AID 1347071, 2019; note: nearly all actives have a fitted effect of over 55% in size
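Yeast growth medium received pinned compounds, then yeast cells expressing toxic A-beta were added; plates incubated at 30 C for 48 hr. Growth read as absorbance at 600 nm, normalized to DMSO and equimolar FeCl3 plus clioquinol controls.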
aSyn rescue: qHTS of alpha-syn Inhibitors | Yeast expressing alpha-synuclein, growth rescue, BacTiter-Glo, 24 h | Potency, µM (titrated, usually from 46.1 µM), without a hit: top-dose growth rescue (activation), usual class: activators | 370,000 compounds, 0.14% hits; note: % of control where 0% means no effect; nearly all actives have a fitted effect of over 65% in size
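Galactose-induced alpha-syn yeast (OD600=0.02, raffinose-pregrown) + pinned cpd, 24 hr, 30 deg C; growth by BacTiter-Glo luminescence. Growth restoration scores as activation.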
FUS yeast rescue: qHTS for Suppressors of FUS Proteinopathy: Primary screen using FUS-linked yeast assay; S. cerevisiae FUS-expressing, growth rescue, OD600, 24 h; Potency, µM (titrated, usually from 76.6 µM), actives largely listed as activators; 390,000 compounds, 0.24% hits;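 note: plate controls were DMSO vehicle for no effect and reference control for full effect; nearly all actives have a fitted effect of over 55% in size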
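FUS-expressing yeast, raffinose-pregrown, induced in 2% galactose minimal medium at OD 0.005; compounds in a dilution series, 24hr at 30C. Growth restoration read as absorbance at 600 nm. CP55940 positive control, DMSO negative.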
Numbers without * were called inactive; i = inactive; ? = inconclusive; · = no result given; [ ] = remark or other dose. Compounds with a hit are over-represented: about 2.1% of the library has one in this group of screens. Calls come from the whole dose curve; as a rule, active = well fitted curve in the direction sought with a large enough effect; inconclusive = small, poorly fitted or top-dose-only effect, or another doubt; inactive = no such curve, though single readings can be large; an effect the other way counts as inactive or inconclusive. Potency is the fitted concentration of half-maximal effect.

SMILES	TDP-43 yeast inh	Abeta yeast res	aSyn rescue	FUS yeast rescue
CC1(C)CC(NC(=O)c2ccccc2NS(=O)(=O)c2ccc(Br)cc2)CC(C)(C)N1	4.2%	i	-1.9%	i
OC(c1ccc(F)c(F)c1)c1nc(-c2cnc3ccccc3c2)cs1 (stereo not drawn)	22.4µM*	i	10.3%	i
COc1ccc(-c2csc(C(O)c3ccc(F)cc3)n2)cc1OC (stereo not drawn)	22.4µM*	i	12.9%	i
Cc1ccccc1-n1c2nc(=O)[nH]c(=O)c-2cc2c(Cl)cccc21	3.55µM*	i	·	i
COc1cc(/C=N\NC(=O)C2CC3C=CC2C3)ccc1O (stereo not drawn)	3.9%	i	-6.1%	·
COc1cc2c(C(=O)N3CCN(c4ccc(C)cc4)C(C)C3)cn(CC(C)C)c(=O)c2cc1OC (stereo not drawn)	35.5µM*	i	·	?
Nc1cc2nsnc2cc1Br	12.6µM*	i	5.5%	·
CC1=C(C)CS(=O)N(S(=O)(=O)c2ccccc2)C1 (stereo not drawn)	12.6µM*	i	-22.0%	i
CC(C)=CC(=O)Nc1ccc(OCc2ccccc2)cc1	12.6µM*	i	-20.7%	i
CC1=C(C(=O)N2CCOCC2)CC(CC(=O)NC2CCCCC2)C(=O)N1Cc1ccc(C(C)(C)C)cc1 (stereo not drawn)	?	i	3.55µM*	i
CNc1cc(C(=O)O)nc2ccccc12	·	·	7.1%	·
COc1ccccc1NC(=O)c1cccc(S(=O)(=O)N2CCCCCC2)c1	35.5µM*	i	·	i
COc1ccc(C(O)c2nc(-c3ccc(F)cc3OC)cs2)cc1 (stereo not drawn)	22.4µM*	?	0.0%	i
COC(=O)c1cc2oc3ccccc3c2n1Cc1ccccn1	12.6µM*	i	-20.3%	i
N#C/C(=C\c1ccc([N+](=O)[O-])cc1)c1ccccn1	12.6µM*	i	4.5%	i
C#CC(c1ccccc1)(c1ccccc1)n1ccnc1	3.55µM*	i	6.1%	i
Cc1nc(SC2CC(=O)N(c3ccccc3)C2=O)n[nH]1 (stereo not drawn)	4.47µM*	i	-10.6%	i
COc1ccc(CCNC(=O)C(=O)NCC(c2ccco2)S(=O)(=O)c2ccc(F)cc2)cc1 (stereo not drawn)	14.0%	i	·	i
CCCCN(C)S(=O)(=O)c1cc2c(cc1Br)CCN2C(=O)C1CC1	-52.8%	i	-34.7%	i
CC(C)(C)c1ccc(NC(=S)NCc2cccs2)cc1	12.6µM*	i	-9.2%	i
CCCSc1nnc(Sc2nnnn2-c2ccccc2)s1	17.8µM*	i	-0.5%	i
Cc1ccc(C(=O)C(C)OC(=O)Cn2[nH]c(=O)c3ccccc3c2=O)cc1C (stereo not drawn)	4.2%	i	9.3%	i
Cc1nonc1OC(C)CNc1ccc([N+](=O)[O-])cc1 (stereo not drawn)	20µM*	i	-4.6%	i
CCC(C(=O)Nc1nnc(-c2ccco2)s1)c1ccccc1 (stereo not drawn)	12.6%	i	1.1%	i
O=C(Oc1ccc(Cl)c2cccnc12)c1cccc([N+](=O)[O-])c1	9.0%	i	2.0%	·
SMILES	TDP-43 yeast inh	Abeta yeast res	aSyn rescue	FUS yeast rescue
S=C(NCc1cccs1)Nc1ccc(Br)cc1Cl	35.5µM*	?	-11.3%	i
O=C1COc2ccc(-c3cc(-c4ccccc4)c4c(n3)-c3cc(Cl)ccc3OC4)cc2N1	?	i	·	i
O=c1cc(C23CC4CC(CC(C4)C2)C3)[nH][nH]1	9.0%	i	0.6%	i
CCOC(=O)c1cccc(NC(=O)C2CCN(S(=O)(=O)c3ccc4c(c3)oc(=O)n4C)CC2)c1	-4.7%	i	·	?
COCCCNc1oc(/C=C/c2cc(OC)c(OC)c(OC)c2)nc1C#N	?	i	·	i
CC(=O)c1ccc(NC(=O)Cn2c3ncccc3c(=O)n2-c2ccc(C)cc2)cc1	1.4%	i	·	i
CCCc1nc2cc(C)c(Br)c(C)n2c1Cc1ccccc1OC	?	?	3.7%	i
Cc1ccccc1Cn1c(=O)n(CCCCC(=O)NCc2ccc3c(c2)OCO3)c(=O)c2ccccc21	22.2%	i	·	i
O=C(NC1CCSc2ccccc21)c1cc(S(=O)(=O)N2CCOCC2)ccc1Cl (stereo not drawn)	-0.7%	i	-1.6%	i
O=c1c(-c2cc3ccccc3[nH]2)nc2ccccc2n1C(CCc1ccccc1)c1nc2ccccc2[nH]1 (stereo not drawn)	?	?	29.3%	?
COC(=O)[C@H](Cc1ccccc1)NP(=O)(OC)[C@@H](C)NC(=O)OCc1ccccc1 (stereo partly drawn)	·	·	·	i
Cc1ccc(CNC(=O)c2oc3ccc(S(=O)(=O)N4CCC5(CC4)OCCO5)cc3c2C)cc1	-8.1%	i	3.6%	25.1µM*
Cc1cc(N2CCC[C@@H]2C)nc2ccccc12	·	·	·	i
O=[N+]([O-])c1ccc(CSc2nnc(Cc3ccccc3)o2)cc1	?	i	13.2%	i
CCOc1ccc(C(=O)N2CCN(Cc3cc(=O)n4nc(-c5ccccc5Cl)sc4n3)CC2)cc1	14.5%	i	·	i
O=C(Nc1ccc2c(c1)OCO2)N1CCN(c2cccc(C(F)(F)F)c2)CC1	10µM*	i	-8.6%	i
C[C@@H](NC(=O)c1nc[nH]c1C(=O)N[C@@H](CCCCNC(=O)OC(C)(C)C)C(=O)OC(C)(C)C)c1ccccc1	0.0%	i	-0.4%	20µM*
COc1cccc(N2CCN(C(=O)CN3CCSc4ccccc43)CC2)c1	14.1µM*	?	2.6%	i
Cc1c(C(=O)NCc2cccnc2)oc2ccc(S(=O)(=O)N3CCC4(CC3)OCCO4)cc12	0.1%	i	?	i
Cc1c(C(=O)c2ccccc2C(=O)O)sc2ccccc12	11.2µM*	i	1.4%	i
CC(C)(C)OC(=O)C(Oc1ccccc1[N+](=O)[O-])C(=O)OC(C)(C)C	20.2%	i	1.7%	i
O=C(NC(Cc1c[nH]c2ccccc12)C(=O)O)c1cccc(S(=O)(=O)N2CCCCC2)c1 (stereo not drawn)	2.9%	i	-2.9%	i
CCOC(=O)Cc1csc(SCC(=O)NC2CCS(=O)(=O)C2)n1 (stereo not drawn)	14.6%	i	-0.1%	i
COc1ccc(S(=O)(=O)Nc2ccc3ccccc3c2)cc1C	?	i	22.4µM*	i
COC(=O)c1sccc1NC(=O)Nc1cc(OC)ccc1OC	17.8µM*	i	8.6%	i
SMILES	TDP-43 yeast inh	Abeta yeast res	aSyn rescue	FUS yeast rescue
COc1ccc(NC(=O)COc2ccccc2)cc1Cl	11.2µM*	i	-7.6%	i
CCOc1cc(/C=C/c2ccc3cccc([N+](=O)[O-])c3n2)ccc1OCC(=O)N(C)C	-9.9%	i	0.6%	i
COCCN(CCOC)c1ncnc2c1c(-c1ccccc1)cn2-c1ccc(C)c(Cl)c1	25.1µM*	i	·	i
C=CCn1c(SCC(=O)Nc2ccc(CCCC)cc2)nnc1-c1ccc(Cl)cc1	·	·	·	i
Cc1cccc(NC(=S)N2CCC(c3nc4ccccc4o3)CC2)c1	-2.0%[0.397 µM]	15.8µM*	-4.0%	?
Cc1cccc2sc(NC(=O)Cn3cccc3)nc12	7.1%	11.2µM*	17.6%	i
Cc1nc(-c2ccc(F)cc2)c(CC(=O)N2CCN(S(=O)(=O)c3ccccc3Br)CC2)s1	8.7%	i	10.4%	·
